The target of assay [1] is Ubiquitin carboxyl-terminal hydrolase 1 (Homo sapiens) (UniProt O94782). Briefly: Inhibitors of USP1/UAF1: Pilot qHTS (AID 504865).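 Further: rhodamine fluorescence freed from ubiquitin-rhodamine substrate followed over time; top concentration of the series differs between compounds; nearly all actives have a fitted effect of over 35% in size.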 The method, boiled down: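 In 50mM HEPES pH 7.8 containing 0.5mM EDTA, 1mM TCEP, 0.1 mg/ml BSA and 0.01% Tween-20, 1nM USP1/UAF1 is exposed to compound for 15 min, then Ub-Rho (150nM final) is added and fluorescence is read over time.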
(In general: qHTS replaces the single test concentration by a dilution series.)

Assay [2] in a line: S16 Schwann cell viability assay (CellTiter-Glo assay) (AID 624031). Further: nearly all actives have a fitted effect of over 70% in size. The essentials: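 Native S16 rat Schwann cells in DMEM/10% FBS without phenol red were incubated overnight, then exposed to compounds for 24 h at 37 °C/5% CO2. Viability was read as ATP luminescence (CellTiter-Glo), normalized to no-cell wells and DMSO (0%).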
Background: ATP-based viability assays read luminescence as a measure of living cells.

A short description of assay [3]: S16 Schwann cell PMP22 intronic element firefly luciferase assay (AID 624032). Further: nearly all actives have a fitted effect of over 30% in size. The method, boiled down: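 Luciferase reporter of PMP22 intronic-element expression in stably transfected S16 rat Schwann cells, read by ONE-Glo luminescence after 24 h compound exposure at 37 C. Activity scaled between DMSO (0%) and positive-control PTC124; concentration-effect curves quality-classified.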

The nature of assay [4]: S16 Schwann cell PMP22 intronic element beta-lactamase assay (AID 624044; calls by dose curve; further: nearly all actives have a fitted effect of over 15% in size). The conditions noted are these: S16 rat Schwann cells, PMP22 element beta-lactamase FRET, 24 h; ratio activity, negative = inhibition: at 38.3 µM (top of the series). The essentials:
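Rat S16 Schwann cells with beta-Lac driven by a PMP22 intronic element, compound-treated 24 h at 37 °C. LiveBLAzer FRET B/G read: 460 nm normalized to potassium clavulanate vs DMSO; 535 nm FRET as viability; concentration-effect curves classified.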

A further assay deals with W2. Description: qHTS profiling for inhibitors of Plasmodium falciparum proliferation (AID 504749). Further: nearly all actives have a fitted effect of over 60% in size. Further: potency means the concentration at half of the fitted maximal effect. The note with it: P. falciparum in erythrocytes, SYBR Green DNA, 72 h; series mostly up to 28.7 µM. The essentials: (§1)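 Infected RBCs, 0.3% parasitemia/2.5% Hct final; cpd 72 h, 37 C, 5% CO2; lysis buffer with saponin/triton/SYBR Green I, o/n RT dark; FI 485/535; norm. to artemisinin (0.29 uM) and DMSO.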

Assay [5] addresses Cytochrome P450 3A4 (Homo sapiens) (UniProt P08684). Briefly: qHTS Assay for Inhibitors and Substrates of Cytochrome P450 3A4 (AID 884). Further: nearly all actives have a fitted effect of over 50% in size. The method, boiled down:
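20 nM human CYP3A4 with 25 uM Luciferin-PPXE (at KM) in 200 mM KPO4, preincubated 10 min with compound; NADPH regeneration started a 60 min RT reaction. Luciferin detected by luminescence, normalized to 57 uM ketoconazole as full inhibition.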

Assay [6] is described as follows: Confirmation and Secondary Assay for Modulators of Hemoglobin Beta Chain Splicing at IVS2 705 locus (AID 930).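 Further: HeLa cells stably expressing the EGFP-705 splicing reporter.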 The method, boiled down: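 HeLa cells stably carrying EGFP interrupted by mutant beta-globin IVS2-705 intron (CMV-driven) were seeded at 500 cells/well, treated next day with compound for 2 days at 37C; corrected splicing restores EGFP, read as total peak GFP intensity per well.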

The subject of another assay is DFO2036. Briefly: qHTS profiling for inhibitors of Plasmodium falciparum proliferation (AID 504749). Further: nearly all actives have a fitted effect of over 60% in size. Further: potency means the concentration at half of the fitted maximal effect. The note with it: P. falciparum in erythrocytes, SYBR Green DNA, 72 h; series mostly up to 28.7 µM. The method, boiled down:
as §1

Experimental findings from PubChem BioAssay (NCATS) are described below.

Records with an inconclusive call do not appear. The source made the active and inactive calls. Unless noted, the call rests on the fitted dose curve; in most records, active means well fitted curve in the direction sought with a large enough effect; inconclusive means small, poorly fitted or top-dose-only effect, or another doubt; inactive means no such curve, though single readings can be large; an effect the other way counts as inactive or inconclusive.

Sequence of Ubiquitin carboxyl-terminal hydrolase 1 (Homo sapiens) (O94782 whole entry, looked up): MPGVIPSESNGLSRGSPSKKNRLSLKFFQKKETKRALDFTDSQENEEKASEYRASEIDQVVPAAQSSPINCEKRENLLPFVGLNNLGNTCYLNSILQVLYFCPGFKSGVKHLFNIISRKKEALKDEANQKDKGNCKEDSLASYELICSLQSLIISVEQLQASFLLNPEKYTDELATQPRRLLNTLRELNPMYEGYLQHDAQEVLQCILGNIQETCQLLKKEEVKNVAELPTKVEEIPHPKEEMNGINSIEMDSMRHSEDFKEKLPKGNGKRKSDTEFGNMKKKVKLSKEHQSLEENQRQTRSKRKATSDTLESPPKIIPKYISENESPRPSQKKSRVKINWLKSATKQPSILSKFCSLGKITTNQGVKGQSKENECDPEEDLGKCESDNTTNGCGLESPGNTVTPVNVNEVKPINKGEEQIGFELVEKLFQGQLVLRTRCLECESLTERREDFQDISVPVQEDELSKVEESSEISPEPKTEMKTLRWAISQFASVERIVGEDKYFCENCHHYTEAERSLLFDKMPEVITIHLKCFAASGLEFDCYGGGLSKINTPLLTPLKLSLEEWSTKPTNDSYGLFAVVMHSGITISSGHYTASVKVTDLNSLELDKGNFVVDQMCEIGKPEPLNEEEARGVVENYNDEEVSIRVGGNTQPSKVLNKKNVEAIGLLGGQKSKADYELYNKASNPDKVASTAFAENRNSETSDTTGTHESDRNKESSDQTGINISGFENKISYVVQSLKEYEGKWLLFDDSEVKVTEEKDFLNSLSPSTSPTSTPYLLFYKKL
Sequence of Cytochrome P450 3A4 (Homo sapiens) (P08684 whole entry, looked up): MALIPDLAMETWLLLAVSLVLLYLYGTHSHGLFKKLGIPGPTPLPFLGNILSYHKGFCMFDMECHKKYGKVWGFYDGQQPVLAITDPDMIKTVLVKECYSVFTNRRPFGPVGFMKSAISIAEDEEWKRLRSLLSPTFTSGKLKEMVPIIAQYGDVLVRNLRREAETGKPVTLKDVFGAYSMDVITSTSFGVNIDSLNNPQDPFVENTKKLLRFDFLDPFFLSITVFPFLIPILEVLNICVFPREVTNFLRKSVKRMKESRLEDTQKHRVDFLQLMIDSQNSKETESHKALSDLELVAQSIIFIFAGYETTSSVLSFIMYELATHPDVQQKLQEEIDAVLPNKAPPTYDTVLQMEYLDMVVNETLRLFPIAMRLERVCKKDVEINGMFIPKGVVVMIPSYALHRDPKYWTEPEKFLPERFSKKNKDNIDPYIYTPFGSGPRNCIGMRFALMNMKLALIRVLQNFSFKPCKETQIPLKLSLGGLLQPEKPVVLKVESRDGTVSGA

Consider `CC[C@@H]1/C=C(\C)C[C@H](C)C[C@H](OC)[C@H]2O[C@@](O)(C(=O)C(=O)N3CCCC[C@H]3C(=O)O[C@H](/C(C)=C/[C@@H]3CC[C@H](Cl)[C@H](OC)C3)[C@H](C)[C@@H](O)CC1=O)[C@H](C)C[C@@H]2OC`, for which the Potency entry (in assay [1]; in assay [2]; in assay [3]; in assay [4]; with W2) was “inactive” throughout.

Take `CC(CCC(=O)O)C1CCC2C3C(=O)C[C@@H]4CC(=O)CC[C@@]4(C)C3CC(=O)[C@]12C` (stereo partly drawn): the Potency result in assay [5], in assay [6], in assay [1], in assay [2], in assay [3] and in assay [4] was “inactive” throughout. The Potency result with DFO2036 was “inactive”.

As to `CC1(C(=O)O)CCC2(C)CCC3(C)C(=CC(=O)C4C5(C)CCC(O)C(C)(C)C5CCC43C)C2C1` (stereo not drawn), the Potency result (in assay [2]; in assay [3]; in assay [4]; in the assay on W2) was “inactive” in each case.

As to `CC(=O)OCC(=O)[C@@]1(O)CCC2C3CCC4=CC(=O)C=CC4(C)C3C(O)C[C@]21C` (stereo partly drawn), the Potency entry in assay [5], in assay [6], in assay [1], in assay [2], in assay [3] and in assay [4] was “inactive” throughout. In the assay on W2, the Potency result was “inactive”.

As for `CCN(CC)CC(=O)Nc1c(C)cc(C)cc1C`, the Potency result (in assay [1]; in assay [3]; in assay [4]; in the assay with DFO2036) was “inactive” in each case.

Take `C=C(NCc1ccccc1)c1ccccc1O`: the Potency entry (in assay [1]; in assay [2]; in assay [3]; in assay [4]; with W2) was “inactive” each time.

As for `CO[C@H]1C[C@@H]2CC[C@@H](C)[C@@](O)(O2)C(=O)C(=O)N2CCCC[C@H]2C(=O)O[C@H]([C@H](C)C[C@@H]2CC[C@@H](O)[C@H](OC)C2)CC(=O)[C@H](C)/C=C(\C)[C@@H](O)[C@@H](OC)C(=O)[C@H](C)C[C@H](C)/C=C/C=C/C=C/1C`, the Potency result in assay [3] and in assay [4] was “inactive” in each case. In addition, the Potency in the assay with DFO2036 is 1.78 µM (active); with W2, 1.2 µM (active).

Regarding `Cc1ccc(/C=C2/C(=O)C3(C)CCC2C3(C)C)cc1` (stereo not drawn), the Potency entry (in assay [1]; in assay [2]; in assay [3]; with DFO2036) was “inactive” in each case.

Regarding `NC(=O)OC[C@@H]1[C@H](NC(=O)/C(=N/OCC(=O)O)c2csc(N)n2)C(=O)N1S(=O)(=O)O`, the Potency result (in assay [1]; in assay [2]; in assay [3]; in assay [4]; in the assay with DFO2036) was “inactive” each time.

With `CC(=O)N[C@H]1[C@H](O[C@@H]2c3ccc(c(Cl)c3)Oc3cc4cc(c3O[C@@H]3O[C@H](CO)[C@@H](O)[C@H](O)C3C)Oc3ccc(cc3Cl)C[C@H]3NC(=O)[C@@H](N)c5ccc(O)c(c5)Oc5cc(O)cc(c5)[C@H](NC3=O)C(=O)N[C@H]4C(=O)N[C@H]3C(=O)N[C@@H]2C(=O)N[C@@H](C(=O)O)c2cc(O)cc(O[C@H]4O[C@H](CO)[C@@H](O)C(O)[C@@H]4O)c2-c2cc3ccc2O)O[C@H](CO)[C@@H](O)[C@@H]1O` (stereo partly drawn), the Potency entry (in assay [2]; in assay [3]; in assay [4]; with W2) was “inactive” each time.

For `CCCC(=O)O[C@]1(C(=O)COC(C)=O)CC[C@H]2C3C[C@H](F)C4=CC(=O)C=CC4(C)[C@@]3(F)[C@@H](O)CC21C` (stereo partly drawn), the Potency entry (in assay [2]; in assay [3]; in the assay on DFO2036) was “inactive” in each case.

Consider `CO/N=C(/C(=O)N[C@@H]1C(=O)N2C(C(=O)O)=C(CSC(=O)c3ccco3)CSC12)c1csc(N)n1` (stereo partly drawn), for which the Potency result (in assay [1]; in assay [2]; in assay [3]; in assay [4]; in the assay with W2) was “inactive” throughout.

As to `NCCCCC(N)C(=O)O` (stereo not drawn), the Potency result (in assay [1]; in assay [2]; in assay [3]; in assay [4]; in the assay with DFO2036; with W2) was “inactive” each time.

In the case of `OCC(CO)NC1C[C@](O)(CO)[C@@H](O)[C@H](O)[C@H]1O` (stereo partly drawn), the Potency result (in assay [1]; in assay [2]; in assay [3]; in assay [4]; in the assay on DFO2036; in the assay with W2) was “inactive” in each case.

With `CC(=O)N1CC(O)CC1C(=O)O` (stereo not drawn), the Potency result (in assay [1]; in assay [2]; in assay [3]; in assay [4]; with DFO2036; in the assay on W2) was “inactive” throughout.

Regarding `COC1CC2CCC(C)[C@](O)(O2)C(=O)C(=O)N2CCCCC2C(=O)OC(C(C)CC2CCC(O)C(OC)C2)CC(=O)C(C)/C=C(/C)C(O)C(OC)C(=O)C(C)CC(C)C=CC=C/C=C\1C` (stereo partly drawn), the Potency entry in assay [2] and in assay [4] was “inactive” in each case. For the same compound, the Potency with DFO2036 is 1.41 µM (active); in the assay with W2, 0.675 µM (active).

With `CO/N=C(/C(=O)N[C@@H]1C(=O)N2C(C(=O)O)=C(C[n+]3ccc(N)n3CCO)CS[C@H]12)c1csc(N)n1`, the Potency entry (in assay [1]; in assay [2]; in assay [3]; in the assay with W2) was “inactive” each time.
